TPT1 inh = inhibitors of Candida albicans tRNA 2'-phosphotransferase TPT1; recombinant caTPT1, FP RNA substrate dephosphorylation; inhibition, % at 5 µM; actives 0.81% (n = 300,000); AID 1962;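 active = inhibition above the mean of all tested compounds plus 3 SD, set per screening campaign, cut at about 24% in these data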;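 note: plate controls were DMSO alone for no effect and ferristatin control at 100 nM for full effect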
ZTA DNA inh = ZTA (EBV) inhibition in EBNA-1 counter-screen | ZTA-DNA binding, fluorescence polarization | inhibition, % at 11 µM | actives 0.15% (n = 320,000) | AID 2234; in the data active = inhibition above about 33%
Target sequence (P03206 whole entry, looked up): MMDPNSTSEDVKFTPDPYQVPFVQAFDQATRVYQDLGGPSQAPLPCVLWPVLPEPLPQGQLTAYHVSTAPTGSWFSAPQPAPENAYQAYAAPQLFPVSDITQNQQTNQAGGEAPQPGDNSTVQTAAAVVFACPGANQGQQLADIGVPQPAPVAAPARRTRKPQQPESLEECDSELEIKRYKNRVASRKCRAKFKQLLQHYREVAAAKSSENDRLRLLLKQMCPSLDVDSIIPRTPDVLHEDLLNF
GRIN3A LBD mod = NR3A (human) ligand-binding domain modulation; actives 2.5% (n = 340,000); AID 1259313; NR3A LBD differential scanning fluorimetry, Tm shift; 0% = protein alone, 100% = glycine-bound protein; Tm shift relative to glycine control, % at 25 µM;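 active = melting temperature shift of at least 10% of the positive control shift, at one fixed dose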
EBNA-1 inhibitor = blocks EBNA-1 binding to DNA; AID 1950; inhibition, % at 14.8 µM; EBNA-1 DNA binding, fluorescence polarization; actives 0.34% (n = 300,000); in the data active = inhibition above about 28%
dFosB activator = mouse delta FosB homodimer activation; P13346; purified delta FosB, TAMRA-CDK5 oligo fluorescence polarization; percent of positive-control signal above neutral wells; activation, % at 25 µM; actives 0.99% (n = 340,000); AID 493131;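 active = mean activation above about 17%, with every replicate also reaching it, limit read from the data, passing the limit was not always enough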
Target sequence (P13346 whole entry, looked up): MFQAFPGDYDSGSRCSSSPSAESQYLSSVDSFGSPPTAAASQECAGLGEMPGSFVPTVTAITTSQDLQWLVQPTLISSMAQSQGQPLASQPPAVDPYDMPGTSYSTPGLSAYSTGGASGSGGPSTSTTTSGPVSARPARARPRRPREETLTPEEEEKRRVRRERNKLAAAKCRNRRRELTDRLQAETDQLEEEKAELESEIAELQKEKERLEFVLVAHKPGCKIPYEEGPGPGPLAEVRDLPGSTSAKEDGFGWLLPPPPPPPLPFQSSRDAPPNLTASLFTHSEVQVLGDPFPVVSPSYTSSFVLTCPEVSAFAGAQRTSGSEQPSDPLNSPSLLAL
Rpn11 inh = inhibitors of human proteasome Rpn11; O00487; human 26S proteasome, Ub4-pepOG fluorescence polarization; 20S core pre-blocked with epoxomicin; inhibition, % at 20 µM; actives 0.59% (n = 360,000); AID 588493;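 active = inhibition at 20 µM, scaled to each plate's controls, above about 33%, limit read from the data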
Rpn11 inh conf = Rpn11 inhibition confirmation, single concentration; actives 29% (n = 1,900); shares compounds with Rpn11 inh; purified human 26S proteasome, Ub4-pepOG fluorescence polarization; proteasome pretreated with epoxomicin; AID 602318; inhibition, % at 20 µM
MMP-2 counter = MMP-2 (human) inhibition counter-screen; shares compounds with Rpn11 inh; recombinant MMP-2, FRET peptide cleavage fluorescence; inhibition, % at 20 µM; actives 4% (n = 1,900);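 note: human MMP-2 activated beforehand with APMA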
Thrombin FP = thrombin (bovine) inhibition counter-screen; actives 13% (n = 1,900); inhibition, % at 20 µM; bovine thrombin cleavage of Ub4-pepOG, fluorescence polarization; shares compounds with Rpn11 inh;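 active = mean inhibition at least 40% at 20 µM, or signal 3 deviations below plate average, so some actives read negative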;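 note: plate controls were thrombin with DMSO for no effect and buffer wells lacking thrombin for full effect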
The depositor's hits bear a star; / = no result shown; + = active, no number. An excerpt weighted towards active compounds, which were near 4.5% of everything screened. Cut-off read from the data, not from the text of the source, unless noted: active = inhibition above about 40%; inactive = the rest.

SMILES	TPT1 inh	ZTA DNA inh	GRIN3A LBD mod	EBNA-1 inhibitor	dFosB activator	Rpn11 inh	Rpn11 inh conf	MMP-2 counter	Thrombin FP
O=C(O)CN1C(=O)/C(=C\c2ccc(OC(=O)c3ccco3)cc2)SC1=S	21.1	0.1	3.4	8.0	8.4	121.7*	96.0*	-0.2	68.1*
COCCN(C(=O)CSc1nnc(-c2cccc(F)c2)n1N)c1c(N)n(CC(C)C)c(=O)[nH]c1=O	2.0	-7.9	-0.4	5.0	-10.5	27.8	/	/	/
COc1ccc2cc(C(=O)C3CCCN(Cc4cnc(N5CCOCC5)s4)C3)ccc2c1 (stereo unspecified)	-5.2	-11.3	0.1	1.3	-11.3	42.5*	0.5	-19.9	6.4
Cc1cccc(C)c1NC(=O)COC(=O)c1ccc2[nH]c3c(c2c1)CCCC3	1.4	-14.2	6.0	-8.6	-6.1	-1.8	/	/	/
Cc1ccc2nc(N3CCN(C(=O)c4ccco4)CC3)c3nncn3c2c1	-1.7	-11.3	-4.8	-3.4	-10.2	-5.3	/	/	/
CN(C)S(=O)(=O)Oc1ccsc1C(=O)Nc1cccc(Cl)c1	-3.9	-10.7	-12.1	-14.9	-12.9	-3.2	/	/	/
CC1CN(S(=O)(=O)c2cccc(C(=O)OC/C(O)=C(\C#N)c3nc4ccccc4[nH]3)c2)CC(C)O1 (stereo unspecified)	7.0	-15.7	-4.2	-6.0	5.0	40.0*	6.9	-9.6	4.0
Nc1nc(CSC(=S)N2CCOCC2)nc(Nc2ccccc2)n1	4.4	-2.3	-0.9	-1.6	-11.7	0.1	/	/	/
Cc1ccc2nc(-c3ccc(NC(=O)c4ccco4)cc3)[nH]c2c1	-0.9	4.3	31.1*	19.1	42.8*	67.1*	8.5	-95.9	-8.4
COc1cc(Cl)c(C)cc1NC(=O)CSc1sc2c(O)cc(=O)[nH]c2c1C#N	8.1	6.5	1.2	6.7	-16.5	40.0*	-5.3	2.2	-22.4
Cc1cc2c(c(=O)n1C1CC1)C(c1cccc(Cl)c1)C(C#N)=C(N)O2 (stereo unspecified)	-0.8	3.2	-0.8	-4.0	-5.2	+	7.8	-0.9	7.0
COc1ccc(C2SCC(=O)N2c2c(C)n(C)n(-c3ccccc3)c2=O)cc1OC (stereo unspecified)	-0.5	10.0	-1.8	-3.6	0.2	31.1*	-2.3	-28.7	1.3
O=C(O)CN1C(=O)/C(=C\c2cccc(OC(=O)c3ccco3)c2)SC1=S	-1.7	2.2	2.8	-22.1	-1.9	-9.6	/	/	/
CCNC(=S)NNC(=O)c1cccc(Br)c1	-2.8	-11.8	1.1	8.1	-1.7	28.3*	-0.9	8.6	-7.0
CCOc1cc(/C=C2\SC(=O)N=C2N)ccc1O	14.9	-3.5	0.7	-12.5	1.3	50.8*	21.8	1.9	1.4
CCOC(=O)C1CCCN(C2=NC(=O)/C(=C/c3ccc(O)c(OCC)c3)S2)C1 (stereo unspecified)	10.3	10.2	-1.4	-1.1	-20.9	77.0*	36.9	-55.9	30.1
COc1ccc(-c2ccc3sc4ccccc4c(=O)c3c2)cn1	-2.5	-13.7	-9.6	4.1	-4.9	123.8*	1.9	-10.0	-9.2
COc1cc2c(cc1OC)C(C)N(C(=O)Cc1ccc(C(F)(F)F)cc1)CC2 (stereo unspecified)	2.2	2.8	2.4	14.8	-15.2	11.0	/	/	/
C=CC(=C)CC(NC)c1ccccc1 (stereo unspecified)	-0.2	13.6	-2.0	10.8	2.1	50.1*	36.5	-9.0	-14.1
N#C/C(=C\c1ccc(O)c([N+](=O)[O-])c1)c1nc2ccccc2s1	/	/	-1.5	/	-27.2	44.9*	42.1*	71.8*	15.2
COc1cc(Cl)cc(/C=N\NC(=O)c2ccc3c(c2)OCO3)c1O	/	/	/	/	/	97.3*	134.1*	22.7	75.9*
COc1ccc(C2NC(=O)NC(C)=C2C(=O)Nc2cccc(C)c2C)cc1 (stereo unspecified)	-2.4	-1.2	-0.9	2.8	-6.8	2.4	/	/	/
CCCC(C)C(=O)Nc1ccc(Cl)cn1 (stereo unspecified)	-2.4	8.4	-2.1	3.6	3.1	32.8*	-4.0	-52.5	-6.2
Cc1ccsc1CN(C)CC(=O)NCC(=O)Nc1ccc(F)cc1	/	5.1	1.8	/	-2.2	2.5	/	/	/
Cn1c(CNC(=O)CNS(=O)(=O)c2ccc(F)cc2F)cc(=O)n(C)c1=O	0.7	-3.7	-0.9	-5.7	-3.2	-4.7	/	/	/
SMILES	TPT1 inh	ZTA DNA inh	GRIN3A LBD mod	EBNA-1 inhibitor	dFosB activator	Rpn11 inh	Rpn11 inh conf	MMP-2 counter	Thrombin FP
CCOC(=O)c1sc(NC(=O)c2cccs2)cc1C	-1.3	6.7	1.6	18.7	1.1	4.1	/	/	/
Cc1ccc2nc(SCC(=O)NCc3ccco3)c(C#N)cc2c1	16.6	21.4	3.0	4.1	-17.9	22.5	/	/	/
O=c1[nH]c(CN2CCN(S(=O)(=O)c3ccccc3C(F)(F)F)CC2)nc2sc3c(c12)CCCC3	4.9	-4.1	-1.1	-11.9	11.9	71.0*	14.1	1.2	-7.3
COc1cccc(/C=N/NC(=O)c2cccc3ccccc23)c1OC	-0.2	4.3	-1.0	-0.8	-6.1	31.5*	-5.1	-60.2	3.1
O=[N+]([O-])c1ccc(N=Cc2sc3ccccc3c2O)cc1	51.1*	-10.7	8.7	-11.4	2.1	61.5*	-5.0	-62.9	-8.6
O=C(Nc1cccc(S(=O)(=O)NC2=NCCCCC2)c1)c1cc(-c2ccncc2)nc2ccccc12	6.8	-2.7	-2.6	-1.0	-18.5	0.3	/	/	/
O=c1nc(Nc2ccc(Br)cc2)sc2ccc([N+](=O)[O-])cc12	-0.8	5.9	13.4*	-3.6	12.8	44.4*	-5.2	-1.4	-8.8
CCOC(=O)N1CCN(c2ccc(N3C(=O)CCCC3=O)cc2[N+](=O)[O-])CC1	2.8	-8.6	-2.2	-2.2	-2.9	4.5	/	/	/
COc1ccc(CCCNC(=O)C2(C)Cc3c(-c4cccc(C(N)=O)c4)ccnc3O2)cc1 (stereo unspecified)	/	/	/	/	/	1.1	/	/	/
Cc1cc(NC(=O)c2cccc(S(=O)(=O)N(C)C)c2)n(-c2ccccn2)n1	0.0	4.0	-12.2	-5.7	-65.2	92.1*	-1.7	-15.8	-18.0
CC(=O)N1c2ccc(S(=O)(=O)NCCC(=O)NCCc3cccc(C)c3)cc2CC1C (stereo unspecified)	0.1	-2.2	0.1	-8.7	-14.5	-7.7	/	/	/
CCCCc1ccc(-c2csc(/C(C#N)=C/c3ccc(C)o3)n2)cc1	11.0	-2.6	-5.0	1.8	-11.3	67.1*	-10.0	-27.1	-21.1
COc1ccc(Cl)cc1NC(=O)CSc1nnc(C2CC2)n1C	-4.7	-2.4	-3.0	-13.4	-8.7	-3.4	/	/	/
CCOC(=O)CCC(=O)N1CCOCCOCCOCC1	-0.6	1.9	2.3	-1.5	-4.7	-1.2	/	/	/

Screening data: PubChem BioAssay, several laboratories
